# Compounds with a hit are over-represented: about 4.1% of the library has one in this group of screens.
# DAX1 inh-1: DAX1 (NR0B1) inhibitors on StAR promoter, primary screen, cell-based, luminescence, SF-1 (NR5A1), full-length DAX-1 | inhibition, % at 6.8 µM | 370,000 tested, 1.1% active | HEK293T StAR-luciferase reporter, SF-1/DAX-1 repression relief;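 active = inhibition above the mean over all tested compounds plus 3 SD, cut at about 3.6% in these data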;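 also: 0% = DAX-1 cells with DMSO and 100% = cells lacking DAX-1 with DMSO; higher inhibition means more luminescence from relief of DAX-1 repression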
# ssDAF-12 act: S. stercoralis DAF-12 nuclear receptor activators, primary screen, cell-based, luminescence, HEK293, GRIP1 co-expression, lit1-tk-luc | Nuclear hormone receptor DAF-12 (Strongyloides stercoralis) | HEK293 ssDAF-12/GRIP1 lit1-tk-luc reporter; % of 3 µM dafachronic acid response | activation, % at 6.8 µM | 370,000 tested, 1% active;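 active = activation above the mean over all tested compounds plus 3 SD, cut at about 0.9% in these data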;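 also: 0% = DMSO-only wells and 100% = 3 µM delta7-dafachronic acid wells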
# hgDAF-12 ag: H. glycines DAF-12 receptor agonists, primary screen, cell-based, luminescence, HEK293, GAL4 fusion, UAS-luciferase; Nuclear hormone receptor DAF-12 (Heterodera glycines), GAL4 fusion; HEK293 GAL4-hgDAF12 UAS-luciferase reporter, agonist luminescence; normalized to butyrate control; activation, % at 6.8 µM; 370,000 tested, 1.8% active; AID 687014, 2013;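 active = activation above a cutoff set at the mean of all screened compounds plus 3 SD, cut at about 10% in these data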;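 also: 0% = DMSO wells and 100% = sodium butyrate wells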
# DAX1 inh-2: DAX1 (NR0B1) inhibitors, primary screen, cell-based, HEK293, Gal4-DAX1, luciferase luminescence; 340,000 tested, 0.99% active; Nuclear receptor subfamily 0 group B member 1 (Homo sapiens), P51843; inhibition, % at 6.75 µM; HEK293 Gal4-DAX1 luciferase reporter; AID 504766, 2011;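 active = inhibition above the mean over all tested compounds plus 3 SD, cut at about 4.2% in these data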;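 also: 0% = DAX1-transfected cells with DMSO and 100% = empty-vector control cells with DMSO; inhibition shows as a rise in luminescence from relieved DAX1 repression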
# Target sequence (P51843 207-470 limits assumed): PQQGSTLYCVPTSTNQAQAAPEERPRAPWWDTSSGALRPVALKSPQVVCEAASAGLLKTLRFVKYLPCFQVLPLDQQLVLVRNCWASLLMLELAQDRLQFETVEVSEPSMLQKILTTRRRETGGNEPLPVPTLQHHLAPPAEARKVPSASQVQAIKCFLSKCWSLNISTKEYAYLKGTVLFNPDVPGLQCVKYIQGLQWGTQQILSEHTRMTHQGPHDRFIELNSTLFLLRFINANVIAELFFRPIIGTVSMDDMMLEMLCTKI
# hcDAF12 agonist: H. contortus DAF-12 nuclear receptor activators, primary screen, cell-based, luminescence, HEK293, lit1-tk-luc reporter; HEK293 hcDAF-12 lit1-tk-luc reporter; 0% DMSO, 100% Δ7-dafachronic acid; activation, % at 6.8 µM; 370,000 tested, 1.4% active; AID 652067, 2013;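 active = activation above the mean of all tested compounds plus 3 SD, cut at about 5.5% in these data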;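 also: 100% = response to 3 µM Δ7-dafachronic acid high control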
# hgDAF12 ag: H. glycines DAF-12 receptor agonists, confirmation, cell-based, luminescence, HEK293, GAL4-LBD fusion. shares compounds with hgDAF-12 ag. HEK293 GAL4-hgDAF12 luciferase reporter, agonist mode; percent of butyrate response. activation, % at 6.8 µM. 3,300 tested, 80% active. AID 743050, 2013;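 active = mean activation over triplicate wells above the hit cutoff derived from the earlier primary screen, cut at about 11% in these data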;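 also: 0% = DMSO low control and 100% = 2 mM sodium butyrate high control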
# LXRb DAF12 ctr: LXR agonists, Gal4 luciferase reporter, confirmation, counter-screen for hgDAF-12 agonist project, cell-based, luminescence, HEK293, H. glycines campaign; shares compounds with hgDAF-12 ag; 24 h; activation, % at 6.8 µM; 3,300 tested, under 10 active;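 active = mean activation of the triplicate above a set limit carried over from the primary screen, none filed active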
# Target sequence (P55055 whole entry, looked up, the tested form may be a part): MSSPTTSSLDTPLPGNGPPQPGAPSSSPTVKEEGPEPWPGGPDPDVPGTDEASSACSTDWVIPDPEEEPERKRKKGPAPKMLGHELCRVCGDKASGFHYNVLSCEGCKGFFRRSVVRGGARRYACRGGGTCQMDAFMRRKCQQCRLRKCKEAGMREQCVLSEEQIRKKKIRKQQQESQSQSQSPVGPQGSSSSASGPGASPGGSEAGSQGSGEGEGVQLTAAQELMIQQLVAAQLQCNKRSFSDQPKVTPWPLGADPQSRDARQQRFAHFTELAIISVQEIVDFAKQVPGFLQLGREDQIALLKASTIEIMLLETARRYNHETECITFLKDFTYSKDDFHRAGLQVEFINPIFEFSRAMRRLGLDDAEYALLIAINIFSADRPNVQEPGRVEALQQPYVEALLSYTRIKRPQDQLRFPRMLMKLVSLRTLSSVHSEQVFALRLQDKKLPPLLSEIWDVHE
# * marks the source's active call; other numbers are inactive results; · = no result shown.
SMILES,DAX1 inh-1,ssDAF-12 act,hgDAF-12 ag,DAX1 inh-2,hcDAF12 agonist,hgDAF12 ag,LXRb DAF12 ctr
CCCCNC(=O)NS(=O)(=O)c1ccc(NC(=O)CSc2ncnc3scc(-c4ccc(C)cc4)c23)cc1,-0.3,0.1,4.0,·,2.7,·,·
Cc1cccc(Cn2cc(CN3CC(N(C)CCOC(=O)c4cc(C)cc(C)c4)CS3(=O)=O)nn2)c1 (centres undefined),-0.7,-1.8,-1.0,·,-1.4,·,·
Cc1nn(-c2ccccc2)cc1C(=S)Nc1ccccc1,0.9,-1.0,13.7*,1.6,-0.9,6.9,0.2
CN(C)CCCNC(=S)N(CCCO)Cc1cc2cc3c(cc2[nH]c1=O)OCO3,1.1,0.5,15.7*,-0.2,4.8,0.5,0.1
COc1ccc(S[C@]2(C(=O)N3CCN(c4ncccn4)CC3)CC(=O)N(C(=O)CCc3ccccc3)[C@@H]2c2ccc(OC)cc2)cc1,-0.5,-0.7,0.5,·,3.4,·,·
COc1ccc(Br)cc1-c1noc(-c2ccccc2F)n1,0.2,-0.8,-1.7,-0.8,-0.2,·,·
Cc1cccc(-c2nnc(-c3ccccc3)o2)c1,1.5,0.8,13.4*,1.8,4.4,15.8*,0.6
Cc1ccc2nc(-c3ccc(NC(=O)CSc4nnc(Cc5cccs5)n4C)cc3)sc2c1,2.3,-0.3,13.5*,·,3.6,15.6*,1.0
Cc1c(C2N3CC4(C)CN2CC(C)(C3)C4=O)c2ccccc2n1C (centres undefined),0.3,-1.3,1.4,0.5,-0.8,·,·
COc1ccc(-c2nnc(SCc3cccc(F)c3)n2-c2ccccc2)cc1,-0.1,-1.2,2.6,·,-2.8,·,·
CCOC(=O)Nc1ccc2nc(-c3cscn3)[nH]c2c1,-1.1,0.3,15.6*,0.0,2.6,14.5*,0.4
Cc1ccccc1-c1nc2cc(N)ccc2o1,3.2,-0.9,14.6*,1.5,3.5,13.3*,0.7
COC(=O)c1cc2c(c3c4cc(F)ccc4n(S(=O)(=O)c4ccc(C)cc4)c13)C(=O)N(c1ccc(OC)cc1)C2,0.5,-0.1,2.4,·,0.8,·,·
Cc1scc(C(=O)N/N=C/c2ccsc2)c1C,2.7,1.1*,17.8*,2.0,2.4,17.3*,0.5
Cc1c(/C=N\NC(=O)c2cccc(F)c2)cnn1C,0.8,-0.8,15.3*,3.6,3.6,4.0,0.1
Cc1cccc(NC(=O)c2ccco2)c1C,0.2,-0.9,-0.6,2.5,0.6,·,·
Cc1ccc(-n2c(Cc3cccs3)nnc2SCc2ccc(Br)cc2)cc1,-0.2,-1.2,-2.4,·,-3.5,·,·
CC1=CC(O)(c2ccccn2)P(=O)(c2ccccc2)C=C1C (centres undefined),0.4,-0.2,-3.2,·,-0.4,·,·
COc1cccc(/C=N/n2cnc3ccccc32)c1OC,2.9,-0.5,13.6*,1.9,3.8,14.5*,0.9
CC(=NNc1ccc2ccccc2n1)c1ccccn1,-3.0,-2.3,-10.3,·,-3.2,·,·
COC(=O)CSc1nnc(NC(=O)/C=C\c2ccc3c(c2)OCO3)s1,0.5,-1.1,-2.6,-0.4,-1.1,·,·
COc1ccc(C(=O)COC(=O)[C@H](C)NS(=O)(=O)c2ccc(NC(C)=O)cc2)cc1OC,0.5,-0.9,2.2,1.9,-0.5,·,·
COC(=O)[C@]12C[C@H](CC(=O)N3CCC(c4ccccc4)CC3)C(=O)N(Cc3ccco3)C1=C[C@H](C(C)C)O[C@@H]2C1CC1,-1.2,-0.1,-3.0,·,-3.5,·,·
COc1ccc(NC(=O)Nc2ccc(OC)cc2)cc1,1.1,0.2,5.7,0.8,0.4,·,·
O=C(CC1CCCC1)N1CC[C@H]2[C@H](CCCN2Cc2ccccc2)C1,0.6,-1.4,-0.7,·,0.4,·,·
SMILES,DAX1 inh-1,ssDAF-12 act,hgDAF-12 ag,DAX1 inh-2,hcDAF12 agonist,hgDAF12 ag,LXRb DAF12 ctr
Nc1nc(Nc2ccccc2F)sc1C(=O)c1ccccc1,0.0,-0.7,18.7*,1.7,3.5,19.1*,0.9
COC(=O)[C@H](CC(C)C)N(CCCc1cn(Cc2ccccc2)nn1)S(=O)(=O)c1ccc(F)cc1Br,-2.6,-1.3,-1.5,·,-4.0,·,·
O=C1Nc2ccccc2/C1=C\C(=O)c1ccccc1,-0.7,-1.3,-1.9,-1.9,-0.9,·,·
COc1ccc(C(=O)CSc2nnc(-c3cccnc3)n2-c2ccccc2)cc1,-0.7,-1.7,4.1,·,0.6,·,·
S=C(NCc1ccco1)Nc1ccc(Br)cc1Cl,0.1,-1.2,13.2*,·,2.1,3.8,0.2
CCOC(=O)CC[C@@H]1CC[C@]2(CCCN(Cc3nccn3C)C2)O1,-1.1,-1.6,2.6,·,-0.7,·,·
C/C(CC(=O)Nc1ccc(C)c(Cl)c1)=N\NC(=O)c1ccccn1,3.3,-0.1,14.2*,-0.9,4.9,7.5,0.1
Cc1cccc(NC(=O)C2CCN(c3ncccn3)CC2)c1C,-1.6,-1.1,-0.2,·,2.3,·,·
CCC(C)C(=O)OCC1(c2ccc(C)cc2OC(=O)C(C)C)CO1 (centres undefined),0.9,-1.2,2.2,1.4,-1.7,·,·
COc1cc(OC)c(C2=NOC(C(=O)N3CCc4ccccc4C3)C2)cc1Cl (centres undefined),0.5,-1.1,14.4*,0.4,-1.1,-3.8,0.0
Cc1cccc(-c2cc3nc(C)cc(N4CC(C)CC(C)C4)n3n2)c1 (centres undefined),0.2,-1.0,0.5,1.0,-1.9,·,·
CC(=O)c1cccc(NC(=O)c2ccc(OC3CSC3)cc2)c1,0.1,-2.0,3.9,-1.2,0.6,·,·
O=C(COC(=O)c1ccccc1C(=O)c1ccccc1)NCc1ccc(F)cc1,0.8,-1.4,15.8*,0.5,-0.7,2.5,0.0
CCOc1cc(/C=N/NC(=O)Nc2ccccc2)ccc1O,1.2,3.8*,13.4*,-0.1,6.1*,11.4*,0.4
N/C(=N\OC(=O)c1ccc([N+](=O)[O-])cc1)c1cccnc1,-0.2,-1.5,2.5,0.6,0.3,·,·
CC(C)N=C1NN=C(c2ccc(Cl)c(Cl)c2)CS1,3.3,-0.5,19.3*,·,2.4,18.7*,0.8
Cc1cccc(NC(=O)C2COc3ccccc3O2)n1 (centres undefined),0.4,-1.3,1.2,0.4,-1.6,·,·
COc1cccc(-c2cc(C(=O)Nc3cccnc3)no2)c1,0.8,-0.4,15.1*,-0.4,1.2,21.4*,0.5
COC(=O)C1CN(CC(C)C)CCS(=O)(=O)N1Cc1cccc(Cl)c1 (centres undefined),-0.2,-1.8,0.0,·,-0.7,·,·

# Source: PubChem BioAssay (The Scripps Research Institute Molecular Screening Center)
